# PubChem BioAssay (NCI)
# This is part of a sample that, as a whole, favours compounds with a hit. Of some 79,000 tested, about 15% had one in any assay. Unmarked numbers belong to inactive results. Calls of active or inactive are those of the source. Cut-off read from the data, not from the text of the source: active = growth inhibition above about 70%; inactive = the rest.
# Assays:
# [1] = NCI Yeast Anticancer Drug Screen. Data for the rad52 strain (AID 147);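 note: 0% = growth of vehicle-treated control cultures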; settings: S. cerevisiae rad52 mutant growth inhibition, active compounds read high
# Summary of the method: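 Compounds are applied to a genetically defined yeast strain lacking normal DNA damage repair, and inhibition of growth is expressed relative to cultures given vehicle only.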
# [2] = NCI Yeast Anticancer Drug Screen. Data for the wt1 strain (AID 149);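 note: 0% = growth of vehicle-treated wt1 cultures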; settings: S. cerevisiae wt1 strain (SPY 50644) growth inhibition, active compounds read high
# Summary of the method: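 Yeast wt1 strain exposed to compounds; growth inhibition measured relative to vehicle-treated controls.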
# [3] = NCI Yeast Anticancer Drug Screen. Data for the rad50EPP+ strain (AID 151);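 note: 0% = growth of vehicle-treated control cultures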; settings: S. cerevisiae rad50 mutant strain, active compounds read high
# Summary of the method: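 Compounds were applied to the rad50EPP+ yeast strain, which bears a defined DNA repair alteration, and growth inhibition was determined relative to vehicle-treated cultures.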
# [4] = NCI Yeast Anticancer Drug Screen. Data for the mgt1 strain (AID 153); settings: S. cerevisiae mgt1 mutant growth inhibition, active compounds read high
# Summary of the method: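 Strain: mgt1 yeast, one of a set carrying defined DNA damage repair or cell cycle control alterations. Compound-treated growth compared with vehicle.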
# [5] = NCI Yeast Anticancer Drug Screen. Data for the rad50 strain (AID 155);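 note: 0% = growth of vehicle-only cultures of the same strain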; settings: S. cerevisiae rad50 strain growth inhibition, active compounds read high
# Summary of the method: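 Yeast carrying a defined DNA repair defect were exposed to test compounds, and growth was compared with vehicle-treated controls to give percent inhibition.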
# [6] = NCI Yeast Anticancer Drug Screen. Data for the mec2-1 strain (AID 157); settings: S. cerevisiae mec2-1 strain, active compounds read high
# Summary of the method: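 Strain: mec2-1 (DNA repair/cell cycle alteration). Compound exposure, then growth measured; inhibition expressed relative to vehicle.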
# [7] = NCI Yeast Anticancer Drug Screen. Data for the rad14 strain (AID 159);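 note: 0% = growth of vehicle-treated control cultures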; settings: S. cerevisiae rad14 strain growth inhibition, active compounds read high
# Summary of the method: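 Yeast cells carrying a defined DNA-repair defect were exposed to compounds, and growth inhibition was calculated relative to vehicle-treated control cultures.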
# [8] = NCI Yeast Anticancer Drug Screen. Data for the sgs1 mgt1 strain (AID 161);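 note: 0% = growth of cultures given vehicle only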; settings: S. cerevisiae sgs1 mgt1 strain, active compounds read high
# Summary of the method: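 Mutant yeast exposed to compound; growth scored against vehicle-only wells.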
# [9] = NCI Yeast Anticancer Drug Screen. Data for the CLN2oe strain (AID 163);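 note: 0% = growth of vehicle-only control cultures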; settings: S. cerevisiae CLN2oe strain, active compounds read high
# Summary of the method: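 Growth of a genetically modified yeast strain is measured after compound exposure and compared with cultures given vehicle alone.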
# [10] = NCI Yeast Anticancer Drug Screen. Data for the cln2 rad14 strain (AID 165);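 note: 0% = growth equal to vehicle treated cultures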; settings: S. cerevisiae cln2 rad14 strain, active compounds read high
# Summary of the method: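 Compounds are applied to the cln2 rad14 yeast strain, and growth is then compared with that of vehicle-treated cultures to give inhibition.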
# [11] = NCI Yeast Anticancer Drug Screen. Data for the bub3 strain (AID 167); settings: S. cerevisiae bub3 mutant strain, active compounds read high
# Summary of the method: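 Compounds were applied to a genetically altered yeast strain carrying a cell-cycle control defect. Growth inhibition was scored against vehicle-treated controls.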
# [12] = NCI Yeast Anticancer Drug Screen. Data for the wt2 strain (AID 169);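 note: 0% = growth of vehicle-treated yeast cultures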; settings: S. cerevisiae wt2 strain growth inhibition, active compounds read high
# Summary of the method: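 This strain belongs to a panel of yeast strains with defined genetic alterations in DNA damage repair or cell cycle control. Compounds are applied, and growth inhibition is measured against vehicle-treated cultures.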
# [13] = NCI Yeast Anticancer Drug Screen. Data for the mlh1 strain (AID 171);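 note: 0% = growth of vehicle-treated control cultures of the same strain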; settings: S. cerevisiae mlh1 strain growth inhibition, active compounds read high
# Summary of the method: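 Growth of the mutant yeast strain after compound exposure, expressed as inhibition relative to vehicle-only controls.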
# [14] = NCI Yeast Anticancer Drug Screen. Data for the sgs1 strain (AID 173);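 note: 0% = growth of vehicle-only control cultures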; settings: S. cerevisiae sgs1 mutant, active compounds read high
# Summary of the method: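 Growth of a yeast strain bearing a defined genetic alteration is measured after compound treatment. Inhibition is expressed relative to vehicle-only controls.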
# [15] = NCI Yeast Anticancer Drug Screen. Data for the mlh1 rad18 strain (AID 175); settings: S. cerevisiae mlh1 rad18 strain growth inhibition, active compounds read high
# Summary of the method: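 Read-out is yeast growth inhibition, calculated against vehicle-only controls. The compound was applied to a strain engineered with DNA damage repair alterations.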
# [16] = NCI Yeast Anticancer Drug Screen. Data for the rad18 strain (AID 177); settings: S. cerevisiae rad18 mutant growth inhibition, active compounds read high
# Summary of the method: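 Growth of the mutant yeast strain after compound exposure, normalised to vehicle-only cultures.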
# [17] = at 5.0 µM (retest, dose inferred, filed as 0.5)
# [18] = at 50.0 µM (retest, dose inferred, filed as 5.0)
smiles,measurement,setting,value
O=C(CC(C(=O)O)N1CCOCC1)c1ccccc1 (stereo unspecified),growth inhibition,[1]; at 1.2 µM,-1%
same,growth inhibition,[1]; at 3.7 µM,-2%
same,growth inhibition,[1]; at 11.0 µM,0%
same,growth inhibition,[1]; at 33.0 µM,32%
same,growth inhibition,[1]; at 100.0 µM,73% (active)
same,growth inhibition,[2]; at 1.2 µM,-1%
same,growth inhibition,[2]; at 3.7 µM,-2%
same,growth inhibition,[2]; at 11.0 µM,0%
same,growth inhibition,[2]; at 33.0 µM,12%
same,growth inhibition,[2]; at 100.0 µM,47%
same,growth inhibition,[3]; at 1.2 µM,-2%
same,growth inhibition,[3]; at 3.7 µM,-1%
same,growth inhibition,[3]; at 11.0 µM,2%
same,growth inhibition,[3]; at 33.0 µM,12%
same,growth inhibition,[3]; at 100.0 µM,43%
same,growth inhibition,[4]; at 1.2 µM,-3%
same,growth inhibition,[4]; at 3.7 µM,-3%
same,growth inhibition,[4]; at 11.0 µM,1%
same,growth inhibition,[4]; at 33.0 µM,33%
same,growth inhibition,[4]; at 100.0 µM,65%
same,growth inhibition,[5]; at 1.2 µM,-3%
same,growth inhibition,[5]; at 3.7 µM,1%
same,growth inhibition,[5]; [17],13%
same,growth inhibition,[5]; at 11.0 µM,2%
same,growth inhibition,[5]; at 33.0 µM,36%
same,growth inhibition,[5]; [18],65%
same,growth inhibition,[5]; at 50.0 µM,49%
same,growth inhibition,[5]; at 100.0 µM,77% (active)
same,growth inhibition,[6]; at 1.2 µM,-6%
same,growth inhibition,[6]; at 3.7 µM,-11%
same,growth inhibition,[6]; [17],-2%
same,growth inhibition,[6]; at 11.0 µM,2%
same,growth inhibition,[6]; at 33.0 µM,31%
same,growth inhibition,[6]; [18],41%
same,growth inhibition,[6]; at 50.0 µM,12.4%
same,growth inhibition,[6]; at 100.0 µM,66%
same,growth inhibition,[7]; at 1.2 µM,-3%
same,growth inhibition,[7]; at 3.7 µM,-5%
same,growth inhibition,[7]; at 11.0 µM,0%
same,growth inhibition,[7]; at 33.0 µM,3%
same,growth inhibition,[7]; at 100.0 µM,29%
same,growth inhibition,[8]; [17],-6%
same,growth inhibition,[8]; [18],54%
same,growth inhibition,[8]; at 50.0 µM,3.3%
same,growth inhibition,[9]; at 1.2 µM,-4%
same,growth inhibition,[9]; at 3.7 µM,-9%
same,growth inhibition,[9]; at 11.0 µM,-10%
same,growth inhibition,[9]; at 33.0 µM,-2%
same,growth inhibition,[9]; at 100.0 µM,22%
same,growth inhibition,[10]; [17],81% (active)
same,growth inhibition,[10]; [18],17%
same,growth inhibition,[10]; at 50.0 µM,-16.2%
same,growth inhibition,[11]; at 1.2 µM,-16%
same,growth inhibition,[11]; at 3.7 µM,-17%
same,growth inhibition,[11]; [17],98% (active)
same,growth inhibition,[11]; at 11.0 µM,-8%
same,growth inhibition,[11]; at 33.0 µM,29%
same,growth inhibition,[11]; [18],60%
same,growth inhibition,[11]; at 50.0 µM,21.3%
same,growth inhibition,[11]; at 100.0 µM,68%
same,growth inhibition,[12]; at 1.2 µM,-4%
same,growth inhibition,[12]; at 3.7 µM,-3%
same,growth inhibition,[12]; at 11.0 µM,0%
same,growth inhibition,[12]; at 33.0 µM,31%
same,growth inhibition,[12]; at 100.0 µM,71% (active)
same,growth inhibition,[13]; at 1.2 µM,-3%
same,growth inhibition,[13]; at 3.7 µM,-3%
same,growth inhibition,[13]; at 11.0 µM,4%
same,growth inhibition,[13]; at 33.0 µM,37%
same,growth inhibition,[13]; at 100.0 µM,77% (active)
same,growth inhibition,[14]; at 1.2 µM,0%
same,growth inhibition,[14]; at 3.7 µM,5%
same,growth inhibition,[14]; at 11.0 µM,19%
same,growth inhibition,[14]; at 33.0 µM,56%
same,growth inhibition,[14]; at 100.0 µM,80% (active)
same,growth inhibition,[15]; [17],10%
same,growth inhibition,[15]; [18],47%
same,growth inhibition,[15]; at 50.0 µM,47.9%
same,growth inhibition,[16]; at 1.2 µM,-1%
same,growth inhibition,[16]; at 3.7 µM,5%
same,growth inhibition,[16]; at 11.0 µM,28%
same,growth inhibition,[16]; at 33.0 µM,80% (active)
same,growth inhibition,[16]; at 100.0 µM,91% (active)
CCCCCCCCCCCC(O)S(=O)(=O)O (stereo unspecified),growth inhibition,[1]; at 1.2 µM,0%
same,growth inhibition,[1]; at 3.7 µM,0%
same,growth inhibition,[1]; at 11.0 µM,-3%
same,growth inhibition,[1]; at 33.0 µM,2%
same,growth inhibition,[1]; at 100.0 µM,55%
same,growth inhibition,[2]; at 1.2 µM,-2%
same,growth inhibition,[2]; at 3.7 µM,-1%
same,growth inhibition,[2]; at 11.0 µM,-4%
same,growth inhibition,[2]; at 33.0 µM,1%
same,growth inhibition,[2]; at 100.0 µM,15%
same,growth inhibition,[3]; at 1.2 µM,7%
same,growth inhibition,[3]; at 3.7 µM,3%
same,growth inhibition,[3]; at 11.0 µM,7%
same,growth inhibition,[3]; at 33.0 µM,15%
same,growth inhibition,[3]; at 100.0 µM,58%
same,growth inhibition,[4]; at 1.2 µM,-3%
same,growth inhibition,[4]; at 3.7 µM,0%
same,growth inhibition,[4]; at 11.0 µM,-2%
same,growth inhibition,[4]; at 33.0 µM,-1%
same,growth inhibition,[4]; at 100.0 µM,70% (active)
same,growth inhibition,[5]; at 1.2 µM,4%
same,growth inhibition,[5]; at 3.7 µM,3%
same,growth inhibition,[5]; [17],-13%
same,growth inhibition,[5]; at 11.0 µM,-2%
same,growth inhibition,[5]; at 33.0 µM,2%
same,growth inhibition,[5]; [18],20%
same,growth inhibition,[5]; at 50.0 µM,-3.6%
same,growth inhibition,[5]; at 100.0 µM,50%
same,growth inhibition,[6]; at 1.2 µM,-1%
same,growth inhibition,[6]; at 3.7 µM,0%
same,growth inhibition,[6]; [17],-17%
same,growth inhibition,[6]; at 11.0 µM,-2%
same,growth inhibition,[6]; at 33.0 µM,-1%
same,growth inhibition,[6]; [18],-23%
same,growth inhibition,[6]; at 50.0 µM,37.9%
same,growth inhibition,[6]; at 100.0 µM,74% (active)
same,growth inhibition,[7]; at 1.2 µM,3%
same,growth inhibition,[7]; at 3.7 µM,4%
same,growth inhibition,[7]; at 11.0 µM,2%
same,growth inhibition,[7]; at 33.0 µM,10%
same,growth inhibition,[7]; at 100.0 µM,95% (active)
same,growth inhibition,[8]; [17],-10%
same,growth inhibition,[8]; [18],17%
same,growth inhibition,[8]; at 50.0 µM,0.05%
same,growth inhibition,[9]; at 1.2 µM,-2%
same,growth inhibition,[9]; at 3.7 µM,-1%
same,growth inhibition,[9]; at 11.0 µM,-2%
same,growth inhibition,[9]; at 33.0 µM,-2%
same,growth inhibition,[9]; at 100.0 µM,66%
same,growth inhibition,[10]; [17],-5%
same,growth inhibition,[10]; [18],6%
same,growth inhibition,[10]; at 50.0 µM,-14.4%
same,growth inhibition,[11]; at 1.2 µM,1%
same,growth inhibition,[11]; at 3.7 µM,-1%
same,growth inhibition,[11]; [17],0%
same,growth inhibition,[11]; at 11.0 µM,-2%
same,growth inhibition,[11]; at 33.0 µM,0%
same,growth inhibition,[11]; [18],59%
same,growth inhibition,[11]; at 50.0 µM,7.55%
same,growth inhibition,[11]; at 100.0 µM,12%
same,growth inhibition,[12]; at 1.2 µM,-4%
same,growth inhibition,[12]; at 3.7 µM,-9%
same,growth inhibition,[12]; at 11.0 µM,-7%
same,growth inhibition,[12]; at 33.0 µM,-11%
same,growth inhibition,[12]; at 100.0 µM,98% (active)
same,growth inhibition,[13]; at 1.2 µM,0%
same,growth inhibition,[13]; at 3.7 µM,0%
same,growth inhibition,[13]; at 11.0 µM,-2%
same,growth inhibition,[13]; at 33.0 µM,3%
same,growth inhibition,[13]; at 100.0 µM,94% (active)
same,growth inhibition,[14]; at 1.2 µM,1%
same,growth inhibition,[14]; at 3.7 µM,-2%
same,growth inhibition,[14]; at 11.0 µM,-12%
same,growth inhibition,[14]; at 33.0 µM,6%
same,growth inhibition,[14]; at 100.0 µM,96% (active)
same,growth inhibition,[15]; [17],7%
same,growth inhibition,[15]; [18],39%
same,growth inhibition,[15]; at 50.0 µM,17.4%
same,growth inhibition,[16]; at 1.2 µM,1%
same,growth inhibition,[16]; at 3.7 µM,1%
same,growth inhibition,[16]; at 11.0 µM,-2%
same,growth inhibition,[16]; at 33.0 µM,-1%
same,growth inhibition,[16]; at 100.0 µM,90% (active)
